Compound activity deposited in PubChem BioAssay by National Center for Advancing Translational Sciences (NCATS).
A selection: hits, their analogues and other compounds. The true share with any hit is near 19%.
TGFb inhibitor: blocks TGF-b signaling; actives 1.2% (n = 410,000); AID 588855; HepG2 CAGA-GFP TGF-b/SMAD3 reporter, GFP fluorescence, 18 h; TGF-beta stimulated, 500 pg/mL final; Potency, µM (titrated, usually from 46.1 µM), for inactives: at the top dose activity, negative = inhibition, usual class: inhibitors; further: potency means the concentration at half of the fitted maximal effect; on the % scale 0 is the no-effect control and ±100 the full control effect; nearly all actives have a fitted effect of over 65% in size
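Read-out: total well GFP (ex488/em500-530) summed from mean per-cell fluorescence. Cells: HEPG2 CAGA-GFP, 1% FBS DMEM, 18 h at 37 degrees C with 500 pg/mL final TGF-beta. Unstimulated wells served as the full-inhibition control; stimulated DMSO wells = 0%.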
TDP1 cell noCPT: qHTS for Inhibitors of human tyrosyl-DNA phosphodiesterase 1 (TDP1): qHTS in cells in absence of CPT | DT40 Tdp1-/- hTDP1 cells, no CPT, ATP luminescence, 48 h | Potency, µM (doses to about 46.2 µM), inactives show at the highest dose activity change, negative = growth inhibition, most hits filed as inhibitors | actives 15% (n = 420,000) | AID 686978, 2013; further: potency means the concentration at half of the fitted maximal effect; on the % scale 0 is the no-effect control and ±100 the full control effect; nearly all actives have a fitted effect of over 55% in size
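A cellular qHTS used chicken DT40 cells lacking endogenous Tdp1 but carrying stably transfected human TDP1. Compounds were applied without camptothecin, and cell growth kinetics were judged by ATP-dependent luminescence after ≥48 hr.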
IL1B secr inh: blocks inflammasome-driven IL-1 beta release; actives 4.7% (n = 360,000); activity change, % at 57.5 µM; THP-1 LPS/ATP IL-1B secretion, AlphaLISA, 16 h; stronger effect = lower value; in the data active means activity change below about -50%; inconclusive means mostly about -30% to -49%; further: on the % scale 0 is the no-effect control and ±100 the full control effect
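Secreted IL-1B measured by AlphaLISA bead assay after 16 h compound exposure of THP-1 cells; compounds (final up to 57.5 uM) added 1 h before LPS (250 ng/mL) and ATP (1.25 mM) stimulation; lower signal means less secretion.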
TDP1 cell CPT: growth inhibition of DT40 Tdp1-/-;hTDP1 cells with camptothecin (screen for TDP1 inhibitors). chicken DT40 Tdp1-/-;hTDP1 cells + 20 nM CPT, ATP luminescence, 48 h. Potency, µM (doses to about 46.2 µM), for the others: at the top dose activity change, negative = growth inhibition, usual class: inhibitors. actives 12% (n = 420,000). AID 686979; further: potency means the concentration at half of the fitted maximal effect; on the % scale 0 is the no-effect control and ±100 the full control effect; nearly all actives have a fitted effect of over 55% in size
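Chicken DT40 Tdp1-/- cells complemented with human TDP1, 400 cells/well, exposed to compounds plus 20 nM camptothecin for at least 48 h at 37 C; viability read as ATP content by CellTiter-Glo luminescence.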
HepG2 tox: kills HepG2 cells in TGF-b inhibitor counter-screen. AID 588856. actives 0.76% (n = 410,000). Potency, µM (doses to about 46.1 µM), without a hit: at the highest dose activity change, negative = cytotoxicity, usual class: cytotoxic. HepG2 CAGA-GFP viability, ATP luminescence, 18 h; further: potency means the concentration at half of the fitted maximal effect
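HepG2 CAGA-GFP cells (1000/well, DMEM with 1% FBS) received compound, then TGF-beta at 500 pg/mL final, and were incubated 18 hours at 37 degrees C. Viability was read by CellTiter-Glo luminescence. Media-only wells were set as complete cell-killing and DMSO as no toxicity.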
TDP1 block: TDP1 (human) enzyme inhibition; recombinant TDP1, AlphaScreen DNA substrate cleavage; Potency, µM (titrated, usually from 130 µM), without a hit: at the highest dose activity change, negative = inhibition, usual class: inhibitors; actives 0.28% (n = 350,000); further: potency means the concentration at half of the fitted maximal effect; on the % scale 0 is the no-effect control and ±100 the full control effect; nearly all actives have a fitted effect of over 40% in size
Target sequence (Q9NUW8 whole entry, looked up): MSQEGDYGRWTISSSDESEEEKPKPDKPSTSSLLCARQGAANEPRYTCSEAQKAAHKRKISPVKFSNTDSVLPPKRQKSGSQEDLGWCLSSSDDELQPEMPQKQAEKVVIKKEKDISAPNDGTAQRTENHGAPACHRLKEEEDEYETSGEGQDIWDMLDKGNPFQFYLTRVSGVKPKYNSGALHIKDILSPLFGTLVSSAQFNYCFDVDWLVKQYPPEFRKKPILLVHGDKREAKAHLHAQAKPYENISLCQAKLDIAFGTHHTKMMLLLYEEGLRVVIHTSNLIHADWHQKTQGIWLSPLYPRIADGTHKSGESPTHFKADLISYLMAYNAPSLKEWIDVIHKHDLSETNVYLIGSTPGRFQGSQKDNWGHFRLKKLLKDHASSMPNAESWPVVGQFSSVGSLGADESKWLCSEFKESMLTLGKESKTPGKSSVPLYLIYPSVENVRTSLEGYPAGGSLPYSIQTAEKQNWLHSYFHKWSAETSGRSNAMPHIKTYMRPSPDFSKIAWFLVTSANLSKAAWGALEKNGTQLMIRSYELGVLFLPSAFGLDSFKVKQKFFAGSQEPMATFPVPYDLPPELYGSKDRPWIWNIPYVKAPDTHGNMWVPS
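Steps: enzyme plus compound, 15 min RT; add biotin/phosphotyrosine-FITC oligonucleotide (15 nM final), react 5 min; add donor/acceptor beads (10 ug/ml final), 10 min; read AlphaScreen. Tdp1 at 1 nM final.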
The depositor's hits bear a star; ? = inconclusive; nt = no result shown; [ ] = dose if it differs, or a comment. Unless noted, the call rests on the fitted dose curve; in most records, active means well fitted curve in the direction sought with a large enough effect; inconclusive means small, poorly fitted or top-dose-only effect, or another doubt; inactive means no such curve, though single readings can be large; an effect the other way counts as inactive or inconclusive.

SMILES | TGFb inhibitor | TDP1 cell noCPT | IL1B secr inh | TDP1 cell CPT | HepG2 tox | TDP1 block
Cc1ccc(C(=O)CCS(=O)(=O)c2ccc(Cl)cc2)cc1 | ? | 2.91µM* | 0.0 | 2.91µM* | -65.2% | 2.7%
COc1cccc2cc(C(=O)N3CCN(C(=O)c4ccco4)CC3)c(=O)oc12 | -5.8% | 1.4% | 10.3 | 4.6% | 1.0% | 9.3%
Cc1ccc(NC(=S)NC(=O)c2sc3ccccc3c2Cl)c(C(=O)O)c1 | nt | nt | nt | nt | nt | 2.4%
COc1ccc2c(c1)O[C@@H](c1cccc(C(F)(F)F)c1)[C@H](OC(=O)NCCOc1ccccc1)C2=O | nt | nt | nt | nt | nt | 11.2%
O=C(NCCc1ccc(Cl)cc1)c1cnc2sc(N3CCCCC3)nn2c1=O | -1.7% | -20.5% | nt | -16.3% | -2.7% | 0.0%
COc1ccc(CCNC(=O)CN2c3cccc4cccc(c34)S2(=O)=O)cc1 | 16.4% | ? | ? | -5.2% | -8.8% | -1.7%[0.505 µM]
O=c1cc(-c2ccccc2)[nH]c2ccc(F)cc12 | ? | 0.517µM* | 79.2 | 0.92µM* | -1.0% | 4.1%[234 µM]
CC(=O)Nc1ccc(S(=O)(=O)N[C@@H](C)C(=O)N2CCN(C/C=C/c3ccccc3)CC2)cc1 | -10.5% | ? | 14.2 | -13.0% | -14.6% | -0.2%[56.1 µM]
O=C(NCCCN1CCN(c2ccc(F)cc2)CC1)NC12CC3CC(CC(C3)C1)C2 | 3.6% | 20.6µM* | ? | 16.4µM* | -11.2% | nt
COc1ccc(CNC(=O)C2CCN(S(=O)(=O)c3ccc4c(c3)N(C(C)=O)CCO4)CC2)cc1 | -7.7% | 8.3% | 27.5 | 2.6% | -18.4% | -14.1%
CCCCNC(=O)C1C(c2ccc(OC)cc2)=Nc2ccccc2N1C(=O)Cc1cc(OC)cc(OC)c1 (configuration not stated) | nt | ? | -10.0 | ? | nt | nt
CCOCCCNC(=O)CN1C(=O)c2c(c3ccccc3n2C)C1c1ccc(OC)cc1 (configuration not stated) | -21.1% | ? | nt | ? | -2.0% | 5.6%
CC(=O)Nc1cc(-c2cccc(F)c2)cn2c(-c3ccccc3)cnc12 | -25.2% | ? | -7.8 | 18.4µM* | -40.0% | nt
CCOC(OCC)c1cn(Cc2ccc(C(=O)c3ccccc3)cc2)nn1 | ? | 23.1µM* | 40.9 | 23.1µM* | -18.4% | nt
CC1Sc2n(c3ccccc3[n+]2C)N=C1c1ccccc1 (configuration not stated) | -13.7% | 1.46µM* | -5.3 | 1.46µM* | -5.0% | 2.6%
Cc1cccc(C(=O)N2CCC(=O)N([C@H](COCc3ccc(Cl)cc3)Cc3ccccc3)CC2)c1 | nt | ? | -11.6 | ? | nt | 6.1%
COc1ccc(CCNC(=O)CNC(=O)c2nn(-c3ccc(OC)c(OC)c3)c(=O)c3ccccc23)cc1OC | 8.5% | 9.2µM* | -6.2 | -27.6% | 5.0% | 7.5%
COc1ccc(-c2csc(N(CCCN(C)C)C(=O)c3ccccc3F)n2)cc1 | ? | 14.6µM* | ? | 9.2µM* | -49.1% | 8.2%
CCCC(=O)N(c1ccc2oc(=O)sc2c1)S(=O)(=O)c1ccccc1 | -21.4% | 20.6µM* | -4.7 | ? | -28.7% | 12.4%
CCOC(=O)c1cccc(NC(=O)CC2C(=O)N(c3ccc(F)cc3)C(=O)N2C(C)C)c1 (configuration not stated) | -28.9% | ? | nt | ? | -22.0% | 5.6%
O=C(NCCCN1CCN(c2ccc(F)cc2)CC1)Nc1ccc(Cl)cc1 | ? | 18.4µM* | nt | 20.6µM* | -97.0% | 0.0%[12.3 µM]
COc1ccc(-c2cc3ncc(-c4ccccc4)c(N)n3n2)cc1 | ? | ? | -54.8* | ? | -49.0% | 5.1%
COC(=O)[C@@]12C[C@@H](CC(=O)N3CCOCC3)C(=O)N(CCc3ccc(OC)c(OC)c3)C1=CCC(C)(C)C2 | nt | 8.8% | -23.5 | 6.6% | nt | nt
CC(=O)C(Cc1ccccc1)NC(=O)CN1c2cccc3cccc(c23)S1(=O)=O (configuration not stated) | -14.6% | 1.3% | -4.0 | 1.0% | -6.1% | -2.8%[56.1 µM]
O=C(O)CCSc1nnc(COc2cccc3ccccc23)n1-c1cccc(Cl)c1 | 19.4% | -3.3% | 12.0 | 19.5% | 1.4% | 7.0%
SMILES | TGFb inhibitor | TDP1 cell noCPT | IL1B secr inh | TDP1 cell CPT | HepG2 tox | TDP1 block
Cc1ccc(-n2c(=O)[nH]c3sc4c(c3c2=O)CCNC4)cc1C | -6.6% | 0.7% | nt | ? | -7.5% | 5.9%
CCc1ccc(NC(=O)NCCc2c(C)nn(C)c2C)cc1 | 1.3% | ? | nt | -4.9% | 2.9% | 1.2%
COc1ccc(OC)c(S(=O)(=O)Nc2ccc(-c3ccc4nnc(C)n4n3)cc2)c1 | -9.1% | 8.2µM* | 36.0 | 8.2µM* | -19.3% | 2.5%
Cc1cc(C)c(S(=O)(=O)NCC(c2ccco2)S(=O)(=O)c2ccccc2)c(C)c1 (configuration not stated) | -2.3% | ? | nt | ? | 5.3% | 0.0%
Cc1cccc(NC(=O)c2nc[nH]c2C(=O)NC[C@H](C)O)c1 | -0.1% | ? | -28.3 | -20.3% | -16.7% | nt
CCOC(=O)c1c(C)[nH]c(N=Nc2cccc(C)c2)c1C | ? | -24.6% | -5.2 | ? | -72.3% | 14.6%
CCN(CC)c1ccc(NC(=O)CCc2c(C)nc3ncnn3c2C)c(C)c1 | 6.9% | ? | nt | -1.1% | -10.2% | -4.6%
C=CCSc1nnc(-c2ccccc2N=Cc2c(C)[nH]n(-c3ccccc3)c2=O)c(=O)[nH]1 | -28.5% | ? | 37.4 | ? | -23.2% | 7.0%
CCOc1ccc(CNC(=O)C2Cc3cc(S(=O)(=O)N4CCCCCC4)ccc3N2C(C)=O)cc1 (configuration not stated) | -4.1% | ? | nt | ? | -3.9% | 3.8%
CCc1ccc(NC(=O)C(=O)NCC(c2cccnc2)N2CCN(Cc3ccccc3)CC2)cc1 (configuration not stated) | 2.6% | 8.2µM* | nt | 11.6µM* | 10.5% | -5.2%
COC(=O)N1C2(C=CC1(C)C(=O)NCc1ccc(N(C)C)cc1)CCCCC2 (configuration not stated) | nt | nt | nt | nt | nt | 2.1%
c1ccc(N2CCN(c3ncnc4sc5c(c34)CCC5)CC2)cc1 | -12.0% | 20.6µM* | -6.8 | 20.6µM* | -4.2% | 4.4%
COc1ccc(N2CCN(C(=O)CSc3nnnn3-c3ccc4c(c3)OCCO4)CC2)cc1 | -4.4% | ? | -59.1* | ? | 2.2% | 6.2%
CN1C2CCC1/C(=C/c1cccn1C)C(=O)/C2=C\c1cccn1C | 95.9% | 16.4µM* | -14.7 | 23.1µM* | -15.7% | 0.0%
COC(=O)Nc1ccc(S(=O)(=O)N2CCCc3cccc(O)c32)cc1 | -27.2% | 10.3µM* | 56.0 | 13µM* | -18.5% | 2.4%
CN(C)C(=O)CCc1ccc2c3c([nH]c2c1)[C@]1(C)[C@@H](C(=O)N2CCOCC2)C[C@H](CC(=O)NCc2cccc(C(F)(F)F)c2)C(=O)N1CC3 | -27.6% | ? | -12.9 | 16.4µM* | -64.0% | -2.5%[56.1 µM]
C#CCNC(=O)C[C@@H]1C[C@@]2(C(=O)OC)CC(C)(C)CC=C2N(CCc2ccc(OC)c(OC)c2)C1=O | nt | -24.5% | -2.8 | ? | nt | nt
COc1ccc(-c2cccc(NC(=O)c3ccco3)c2)nn1 | 12.1% | 25.9µM* | -9.9 | ? | 0.0% | nt
COc1ccccc1NS(=O)(=O)c1cc(C(=O)NCc2ccco2)ccc1C | -2.9% | -9.3% | -63.3* | -8.3% | 3.8% | 0.0%
